S1P4 ag – activates the human S1P4 receptor; O95977; S1P4-expressing cell line, agonist reporter assay; activation, % at 4.98 µM; 0.35% of 220,000 active; AID 1509; in the data active means activation above about 11%;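 further: 0% = DMSO vehicle and 100% = reference agonist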
GALR2 agonist – activates the human galanin receptor 2; O43603; GALR2-expressing cells, agonist activation read-out; activation, % (test concentration not listed); 0.48% of 140,000 active; in the data active means activation above about 5%, passing the limit was not always enough;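 further: 0% = vehicle buffer wells and 100% = reference agonist at full effect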
Target sequence (O43603 whole entry, looked up): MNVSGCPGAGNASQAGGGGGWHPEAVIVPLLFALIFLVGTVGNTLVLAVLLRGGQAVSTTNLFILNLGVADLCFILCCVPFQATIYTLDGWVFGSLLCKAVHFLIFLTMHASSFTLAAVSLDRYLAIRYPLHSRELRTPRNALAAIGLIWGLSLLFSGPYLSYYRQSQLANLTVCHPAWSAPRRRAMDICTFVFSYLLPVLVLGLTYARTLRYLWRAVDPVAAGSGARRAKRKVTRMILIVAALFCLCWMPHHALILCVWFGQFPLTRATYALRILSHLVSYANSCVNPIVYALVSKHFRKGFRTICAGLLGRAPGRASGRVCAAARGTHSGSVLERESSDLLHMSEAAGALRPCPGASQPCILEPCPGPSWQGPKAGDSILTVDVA
S1P3 antag – antagonists of human S1P3 receptor; CHO S1P3 NFAT-BLA reporter, FRET fluorescence, antagonist mode; inhibition, % at 4.98 µM; 0.27% of 170,000 active; AID 485;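 active means inhibition above the plate cutoff, the mean inhibition of test wells on that plate plus 3 SD, cut at about 28% in these data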;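 further: cells challenged with S1P at its EC80 of 0.8 µM; blue over green emission ratio from cleaved BLA substrate after 4 h stimulation; 0% = S1P-stimulated wells and 100% = unstimulated DMSO-only wells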
S1P4 antagonist – blocks the human S1P4 receptor. S1P4-expressing cells, antagonist mode, reporter read-out. AID 1510. inhibition, % at 4.98 µM. 0.26% of 220,000 active. O95977; in the data active means inhibition above about 29%;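 further: 0% = wells stimulated with agonist and 100% = vehicle wells without agonist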
GALR2 antag – GALR2 (human) receptor antagonism. O43603. inhibition, % at 4 µM. AID 828. GALR2-expressing cells, antagonist mode. 0.39% of 140,000 active; in the data active means inhibition above about 27%;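 further: cells stimulated with galanin 1-16 at roughly its EC80; 0% = agonist challenge control and 100% = basal control without agonist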
S1P4 antag cf – confirmation of human S1P4 receptor antagonists. shares compounds with S1P4 antagonist. S1P4-expressing cell line, antagonist mode, reporter read-out. inhibition, % at 4.98 µM. 71% of 520 active; in the data active means inhibition above about 30%
S1P1 antagonist – counter-screen for S1P4 antagonists: antagonists of human S1P1 | shares compounds with S1P4 antagonist | cell-based S1P1 antagonist counterscreen, inhibition | inhibition, % at 4.98 µM | 37% of 520 active; in the data active means inhibition above about 40%;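 further: receptor stimulated with S1P near its EC80; 0% = agonist stimulated wells and 100% = vehicle only wells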
The depositor's hits bear a star; . = no result shown; ! = not confirmed by another sample. Shown are actives, neighbours in structure and some others; about 1.3% of the full set was active somewhere.

SMILES | S1P4 ag | GALR2 agonist | S1P3 antag | S1P4 antagonist | GALR2 antag | S1P4 antag cf | S1P1 antagonist
COc1cc2c3nnc(-c4ccc(F)cc4)c-3cn(Cc3ccc(F)cc3)c2cc1OC | 1 | 2 | . | 3 | 14 | . | .
Cc1cccc(CCN2CCC(C(=O)c3ccc(NS(C)(=O)=O)cc3)CC2)n1 | 0 | . | 2 | 12 | . | . | .
CCOC(=O)COc1ccc2ccccc2c1/C=C/[N+](=O)[O-] | -1 | 2 | 9 | 49* | 26 | 120* | 155*
O=C1CCCCc2sc(Br)c([N+](=O)[O-])c2N1 | -3 | . | 1 | 80* | . | 102* | 66*
CN(c1ccccc1)c1ccc(/C=C/[N+](=O)[O-])cc1 | 3 | 5.5* | -17 | 55* | 24 | 119* | 66*
CN(Cc1ccccc1)CC(O)COc1ccc(CNCCc2ccncc2)cc1 (stereo not drawn) | -1 | . | -4 | 4 | . | . | .
CC(=O)n1c2c(c3ccccc31)OC(N)=C(C#N)C2c1cccc(Cl)c1Cl (stereo not drawn) | 0 | 0 | 2 | 0 | 5 | . | .
Cc1cc(C)nc(S/C=C/C(=O)c2ccccc2F)n1 | -1 | . | -2 | 43* | . | 78* | -1
CC(NC(=O)C(NC(=O)C(Cc1c[nH]c2ccccc12)NC(=O)OC(C)(C)C)C(C)C)C(N)=O (stereo not drawn) | -5 | . | -25 | -7 | . | . | .
CC(=O)Nc1ccc(N2C(=O)CSC2c2ccccc2[N+](=O)[O-])cc1 (stereo not drawn) | 1 | . | -7 | -2 | . | . | .
O=C(Nc1ccc(Cl)cc1)/C(=C/c1cccc(O)c1)c1nc2ccccc2s1 | 0 | 0 | -10 | 38* | 4 | 99* | 62*
CC(=O)Nc1ccc(OC(=O)c2ccc(Br)c([N+](=O)[O-])c2)cc1 | -2 | . | -16 | 48* | . | 68* | 35
COc1cc2c3nnc(-c4ccc(F)cc4)c-3cn(Cc3ccccc3)c2cc1OC | -2 | -3 | . | 41* | -2 | 85* | 120*
Cc1cc(N(C)C)c(C#N)c(NCc2ccccc2)n1 | 0 | -3 | 6 | 35* | 2 | 24 | 24
CCOC(=O)c1c(NC(=O)CSc2nc3ccccc3o2)sc(C(C)=O)c1C | 0 | -2 | -10 | 8 | -4 | . | .
CCc1ccc(CCC(=O)Nc2sc3c(c2C#N)CCCC3)o1 | 1 | 0 | -10 | 9 | -6 | . | .
O=C(Nc1ccc(F)cc1)c1nn(-c2ccccc2)c(=O)cc1Cl | -3 | . | -8 | 45* | . | 75* | 71*
O=C(CCCn1cnc([N+](=O)[O-])n1)Nc1cccc2ccccc12 | 0 | . | -11 | 112* | . | 0 | 17
O=C(NCc1ccc2c(c1)OCO2)c1ccc(S(=O)(=O)N2CCOCC2)cc1 | 1 | . | 12 | 5 | . | . | .
CCNC(=S)N/N=C/c1cc(C)n(-c2ccc(Cl)cc2)c1C | 2 | . | 5 | 2 | . | . | .
COc1ccc(NC(=O)Cn2ncc(Cl)c(Cl)c2=O)cc1S(=O)(=O)N1CCOCC1 | 3 | -1 | -8 | 33* | -12 | 27 | 12
COc1cc(-c2nnc(COC(=O)c3c4c(nc5ccccc35)CCCC4)o2)cc(OC)c1OC | 1 | -1 | . | -10 | -2 | . | .
CN1CCc2c(sc3c2C(=O)NC(c2ccco2)N3)C1 (stereo not drawn) | 4 | 2 | -4 | -19 | -11 | . | .
S=C1Cc2ccccc2N1 | 1 | . | -7 | 35* | . | 110* | 44*
CCC(=O)Nc1ccc(C(=O)Cn2ncc(Cl)c(Cl)c2=O)cc1 | -2 | . | 6 | 75* | . | 106* | 48*
SMILES | S1P4 ag | GALR2 agonist | S1P3 antag | S1P4 antagonist | GALR2 antag | S1P4 antag cf | S1P1 antagonist
O=C(NCc1cccnc1)c1nnc(Cc2ccc(F)cc2)o1 | . | . | -11 | . | . | . | .
COc1ccc(NCc2nnc(SCC(=O)c3ccc(OC)cc3)o2)cc1 | -4 | -3 | . | 0 | -1 | . | .
O=C(N/N=C/c1cc([N+](=O)[O-])ccc1O)c1cc(-c2ccccc2)nc2ccccc12 | 1 | -1 | -14 | -9 | -17 | . | .
Cc1onc(-c2ccccc2)c1C(=O)Nc1nnc(-c2ccncc2)s1 | -3 | -2 | 6 | 51* | 2 | 63* | 5
c1ccc(-c2nnc(CN3CCN(C(c4ccccc4)c4ccccc4)CC3)o2)cc1 | 0 | . | -21 | 68* | . | 28 | 32
Cc1nn(C)c(C)c1CNC(=O)Nc1cccc(Cl)c1 | 2 | . | -16 | -15 | . | . | .
Cc1cccc2cc3c(nc12)SC(=NCC1CCCO1)N(Cc1ccco1)C3 (stereo not drawn) | 2 | -1 | 6 | 56* | 1 | 22 | 47*
Cn1cccc1C(=O)NC(=O)COC(=O)C12CC3CC(CC(O)(C3)C1)C2 | -3 | -2 | . | 33* | -1 | 3 | 5
CCc1nnc(N/N=C/c2ccccc2Cl)n1N | -1 | -1 | . | 40* | 20 | 4 | -3
CCN(CC)S(=O)(=O)c1cc(NC(=O)Cn2ncc(Cl)c(Cl)c2=O)ccc1C | -1 | . | -13 | 60* | . | 72* | 46*
O=[N+]([O-])/C=C/c1c(OCc2ccccc2)ccc2ccccc12 | 2 | -1 | . | 15 | 8 | . | .
CCc1nnc(N/N=C/c2ccccc2F)n1N | 0 | . | -9 | 93* | . | -15 | -10
Cc1cc(C)n(-c2cc(N3CCN(S(=O)(=O)c4ccc(Cl)cc4)CC3)ccc2[N+](=O)[O-])n1 | -1 | 0 | -3 | 60* | 11 | 14 | 26
O=C1N/C(=C/c2ccc(N3CCCC3)cc2)C(=O)N1c1ccccc1 | -1 | 2 | -9 | 1 | 16 | . | .
O=c1/c(=C/c2ccc([N+](=O)[O-])cc2)sc2n1CCCN=2 | 0 | 1 | . | 34* | 3 | 22 | 31
COc1ccc(NC(=O)CCC2CCCCC2)cc1S(=O)(=O)N1CCCCC1 | 2 | -1 | -3 | -9 | 0 | . | .
COc1ccc(-c2ccnc3nc(Sc4ncc(C(F)(F)F)cc4Cl)nn23)cc1 | -1 | -2 | . | 61* | -3 | 1 | 21
COc1ccc(CCNC(=O)c2ccccc2NC(=O)c2ccco2)cc1OC | 0 | -2 | 10 | 30* | 0 | 8 | 1
COc1ccc(N=Nc2n(C)c3ccccc3[n+]2C)cc1 | -1 | . | -45 | 30* | . | 0 | 35
O=C1CSC(=S)N1N1C(=O)c2cccc([N+](=O)[O-])c2C1=O | 0 | . | 2 | -17 | . | . | .
N#CCSc1nnc(SCC#N)s1 | 0 | . | 6 | 32* | . | 15 | 2
O=C(O)CCC(=O)Nc1ccc(Br)cc1C(=O)c1ccccc1Cl | -1 | . | 0 | 4 | . | . | .
Cc1sc2ncnc(N3CCN(CCOc4ccc(Cl)cc4)CC3)c2c1C | 2 | -3 | . | -17 | 9 | . | .
Cc1c(N)cccc1-c1nc2ccccc2[nH]1 | 1 | -1 | . | -4 | 20 | . | .
Cc1ccccc1C(=O)N1CCN(c2ccc(NC(=O)c3ccccc3[N+](=O)[O-])cc2)CC1 | 0 | . | 5 | -3 | . | . | .
O=C(CN1C(=O)C2CCCCC2C1=O)N1CCN(c2ccc(F)cc2)CC1 (stereo not drawn) | -3 | . | -1 | -18 | . | . | .
COCCN=C1Sc2nc3c(C)cccc3cc2CN1Cc1ccco1 | -1 | 0 | . | 51* | -13 | 24 | 8
CC(=O)n1cc(N(C(=O)CCl)c2ccccc2)c2ccccc21 | 0 | . | 13 | 42* | . | 100* | 40
O=C(Nc1cccc(Cl)c1)Nc1nccs1 | 3 | 0 | -7 | 35*! | 4 | 24 | 23
CCc1ccccc1NC(=O)CSc1nc2c(c(-c3ccco3)c1C#N)CCCC2 | 1 | 1 | -14 | -12 | -4 | . | .

Screens as filed in PubChem BioAssay.
